The target of assay [1] is T1, Aspartate--tRNA(Asp/Asn) ligase (Mycobacterium tuberculosis (strain ATCC 25618 / H37Rv)) (UniProt P9WFW3). Further: in the data most compounds retested in dose-response had high values.
T1 sequence (whole entry): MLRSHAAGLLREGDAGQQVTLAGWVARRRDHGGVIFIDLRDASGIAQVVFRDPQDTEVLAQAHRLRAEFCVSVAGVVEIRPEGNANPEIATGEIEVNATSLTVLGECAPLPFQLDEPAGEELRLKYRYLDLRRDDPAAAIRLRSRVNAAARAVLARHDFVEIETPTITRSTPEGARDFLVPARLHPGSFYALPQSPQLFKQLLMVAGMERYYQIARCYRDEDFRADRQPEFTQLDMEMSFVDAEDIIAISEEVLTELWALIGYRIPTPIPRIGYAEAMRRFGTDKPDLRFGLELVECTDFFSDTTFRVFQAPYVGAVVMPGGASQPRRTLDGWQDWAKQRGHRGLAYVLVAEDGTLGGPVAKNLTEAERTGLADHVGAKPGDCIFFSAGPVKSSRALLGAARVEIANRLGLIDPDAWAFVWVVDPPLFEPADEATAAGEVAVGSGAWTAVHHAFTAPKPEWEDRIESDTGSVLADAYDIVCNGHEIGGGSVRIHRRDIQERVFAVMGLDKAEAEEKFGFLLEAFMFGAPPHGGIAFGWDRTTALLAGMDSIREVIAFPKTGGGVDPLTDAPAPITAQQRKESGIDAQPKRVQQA
Nature of the assay: Assay for Asp RNA synthetase-1 from Mycobacterium tuberculosis. The settings on record: 30 µM. The class given is functional. Set-up: scale not given: direction of the effect not stated beside the values.

Assay [2] deals with Shiga toxin 2 (Escherichia coli O157:H7) (UniProt P09385+P09386). Description: E. coli 0.157:H7 Shiga Toxin SOP - stx2 screening assay. The class given is functional. Set-up: scale not given: direction of the effect not stated beside the values. The following applies: 30 µM.

As for `CCc1n[nH]c(C2CN(C(=O)c3cnns3)CCO2)n1` (stereo not drawn), the Percent Effect in assay [1] was -0.228%; in assay [2], 10.8%.
In the case of `COc1cccc(CN(C)Cc2ccc(C#N)cc2)c1OC`, the Percent Effect in assay [1] is -1.31%; in assay [2], 9.74%.
On the same counts, the results for `Cc1cc(C(=O)NC2CCc3nc(C)cn3C2)[nH]n1` (stereo not drawn) are -3.72% and -2.92%.
Turning to `COCCNC(=O)c1sc(Nc2ccc(Cl)cn2)nc1C`, the Percent Effect in assay [1] was -1.92%; in assay [2], -31.4%.
For `COc1ccccc1NC(=O)CSC1CCc2ccccc2NC1=O` (stereo not drawn) the same measures were -0.871% and -1%.
On the same counts, the results for `CC(C)n1c(=O)nc2n1C(=O)N(c1ccccc1)C2` are 2.04% and 0.0543%.
For `CC(C)NC(=O)[C@@H]1C[C@H](N)CN1C(=O)c1cc2ccccc2[nH]c1=O` the same measures were -2.73% and -0.544%.
As for `Cc1cccc(NS(=O)(=O)c2cc(C(=O)O)oc2C)c1Cl`, the Percent Effect in assay [1] was -1.97%; in assay [2] it was 8.36%.
For `O=C(c1cn(-c2ccccc2Cl)nn1)N1CCCSCC1`, the Percent Effect in assay [1] was found to be 0.212%; in assay [2], 5.41%.
In the case of `Cc1c(CN2CCCC(c3[nH]ncc3S(C)(=O)=O)C2)cnn1C` (stereo not drawn), the results for the Percent Effect in assay [1] and in assay [2] were -0.927% and -23.4%, respectively.
For `CC(C)c1n[nH]c(C2CN(Cc3nnc(C4CC4)o3)CCO2)n1` (stereo not drawn) the same measures were -2.26% and 0.109%.
Regarding `Cn1cnnc1C1CCCN(C(=O)c2n[nH]c3ccccc23)C1` (stereo not drawn), the Percent Effect in assay [1] was -3.14%; in assay [2] it was -4.11%.
On the same counts, the results for `CS(=O)(=O)NCC1CCCN(C(=O)Nc2ccccc2Cl)C1` (stereo not drawn) are -5.99% and 10.6%.
On the same counts, the results for `CC1CCN(c2ncc3c(n2)CN(c2ccc4c(c2)OCO4)C3=O)CC1` are 10.8% and -21.4%.
For `CC(C)c1n[nH]c(C(=O)Nc2ccncc2)c1Br`, the Percent Effect in assay [1] is -4.8%; in assay [2], 4.1%.
For the molecule `Cc1ccc(S(=O)(=O)N2CSCC2C(=O)N(C)C2CC2)cc1Cl` (stereo not drawn), the Percent Effect turned out to be 3.03% in assay [1] and 19.2% in assay [2].
On the same counts, the results for `Cn1cnc2c1CCN(Cc1cccc(C(N)=O)c1)C2` are -3.03% and -13.1%.
For the molecule `CC(=O)Nc1nc(CN2CCOC(Cn3cc(C)cn3)C2)cs1` (stereo not drawn), the values for the Percent Effect in assay [1] and in assay [2] were -1.93% and 16.6%, respectively.
For `CC(C)c1ccc(OCCC(=O)N2CCC(CC(N)=O)CC2)cc1` the same measures were -0.478% and 29.9%.
